Measurements reported in PubChem BioAssay (EPA / NIEHS).
The source made the active and inactive calls. Rule for the calls: active = hit-call score of the fitted dose curve at least 0.9, where 1 is the maximum; inactive = score below 0.9.

Assay: ATG_SREBP_CIS: Attagene CIS-FACTORIAL HepG2 Assay for human Sterol Regulatory Element Binding (SREBP) (AID 2282962)
Conditions: HepG2 Attagene cis-factorial SREBP reporter, mRNA; actives raise or lower the signal
Protocol: ATG_CIS is a cell-based, multiplexed-readout assay that uses HepG2, a human liver cell line, with measurements taken at 24 hours after chemical dosing in a 24-well plate.ATG_SREBP_CIS is one of 52 assay component(s) measured or calculated from the ATG_CIS assay. It is designed to make measurements of mRNA induction, a form of inducible reporter, as detected with fluorescence intensity signals by Reverse transcription polymerase chain reaction (RT-PCR) and Capillary electrophoresis technology.Data from the assay component ATG_SREBP_CIS was analyzed into 1 assay endpoint. This assay endpoint, ATG_SREBP_CIS, was analyzed with bidirectional fitting relative to DMSO as the negative control and baseline of activity. Using a type of inducible reporter, measures of mRNA for gain or loss-of-signal activity can be used to understand the reporter gene at the transcription factor-level as they relate to the gene SREBF1. Furthermore, this assay endpoint can be referred to as a primary readout, because this assay has produced multiple assay endpoints where this one serves a reporter gene function. To generalize the intended target to other relatable targets, this assay endpoint is annotated to the dna binding intended target family, where the subfamily is basic helix-loop-helix leucine zipper.
Human liver HepG2 cells are transiently transfected with multiple reporter transcription units (MRTUs) in 6-well plates using FuGene 6 reagent (Roche; 3 ml FuGene/1 mg DNA). The MRTU constructs are regulated by a cis-regulating element (promoter). […] A major difference between the CIS and TRANS system is that in CIS activities of endogenous TFs are measured, whereas the TRANS assay evaluates changes in activities of exogenous, chimeric NR-Gal4 proteins. […] At the end of 24 hour incubation, total RNA was isolated using TriZol reagent (Invitrogen). The isolated RNA is then reverse-transcribed using oligo(dT) primer and Mo-MLV reverse transcriptase (Invitrogen) with DNAse I (Ambion) treatment for 30 min. The one-tenth of the produced cDNA was amplified by PCR using Taq DNA polymerase (Invitrogen) and two reporter sequence-specific primers. The PCR products were fluorescently labeled by primer extension with 6-arboxyfluorescein (6-FAM) 5'-labeled reporter sequence-specific primer (2 min at 95 C, 20 s at 68 C and 10 min at 72 C) and these products were digested with 5U of HpaI (New England Biolabs) for 2h at 37 C. The fragments were purified using Qiaquick PCR columns (Qiagen), analyzed on an ABI 3130xL genetic analyzer (Applied Biosystems) with peak positions identified by using a set of X-rhodamine (ROX)-labeled MapMarker1000 molecular weight standards (BioVentures). The raw capillary electrophoresis data was processed using Attagraph software (Attagene).

| Compound | outcome | AC50 |
| --- | --- | --- |
| CC(=O)OC1CCCCC1 | inactive |  |
| c1ccc2c(c1)[nH]c1ccccc12 | inactive |  |
| CC1=NN(c2ccc(S(=O)(=O)O)cc2)C(=O)C1N=Nc1ccccc1 (stereo not given) | inactive |  |
| CCCC/C=C/C=C\C=O | inactive |  |
| CCCCCCCCCCCCC | inactive |  |
| O=C(O[C@@H]1Cc2c(O)cc(O)cc2O[C@@H]1c1cc(O)c(O)c(O)c1)c1cc(O)c(O)c(O)c1 | inactive |  |
| C=CC(=O)OCCCCCCOC(=O)C=C |  | 100 µM (active) |
| CCN(CC)c1cccc(C)c1 | inactive |  |
| CC(Cl)COP(=O)(OCC(C)Cl)OCC(C)Cl (stereo not given) | inactive |  |
| CC(=O)CCC1=C(C)CCCC1(C)C | inactive |  |
| COc1cc(C)ccc1O | inactive |  |
| CC(C)=CCCC(C)=CC#N | inactive |  |
| CCOC(=O)OC(=O)OCC | inactive |  |
| O=C(O)CCC(=O)O | inactive |  |
| CCCCCC(=O)OCC | inactive |  |
| O=C(Cl)c1ccc(C(=O)Cl)cc1 | inactive |  |
| C[Si]1(C)O[Si](C)(C)O[Si](C)(C)O[Si](C)(C)O[Si](C)(C)O1 | inactive |  |
| Cc1c(O)cccc1O | inactive |  |
| CCC(C)C(=O)OC (stereo not given) | inactive |  |
| C=CC(C)(CCC=C(C)C)OC(=O)C=Cc1ccccc1 (stereo not given) | inactive |  |

| Compound | outcome | AC50 |
| --- | --- | --- |
| c1ccc2sc(SSN3CCOCC3)nc2c1 |  | 59.2 µM (active) |
| C=C(C)OC(C)=O | inactive |  |
| O=C(O)c1ccc2c(c1)C(=O)OC2=O | inactive |  |
| O=C(O)C1CCC(C(=O)O)CC1 (stereo not given) | inactive |  |
| O=C1CCCCC1C1CCCCC1 (stereo not given) | inactive |  |
| CCOB(OCC)OCC | inactive |  |
| CC(C)c1cccc(C(C)C)c1N | inactive |  |
| CCCc1ccc(O)c(OC)c1 | inactive |  |
| O=C1CCCN1C1CCCCC1 | inactive |  |
| CCCCCCCCCC(C)=O | inactive |  |
| C=C(C)C1CC=C(C)C(OC(C)=O)C1 (stereo not given) | inactive |  |
| Cc1ccccc1CCO | inactive |  |
| COC(C=C(C)CCC=C(C)C)OC | inactive |  |
| Clc1cccnc1 | inactive |  |
| N#CC1(N)CCCCC1 | inactive |  |
| CCc1cccc(C)c1N(C(=O)CS(=O)(=O)O)C(C)COC (stereo not given) | inactive |  |
| Cc1c(C(=O)c2c[nH]n(C)c2=O)ccc(S(C)(=O)=O)c1C1=NOCC1 | inactive |  |
| CCCCCCCC(=O)OCC | inactive |  |
| Oc1ccccc1Cc1ccccc1O |  | 64.5 µM (active) |
| CCC(C)(O)CCCC(C)C (stereo not given) | inactive |  |
